Here are results for 40 compounds from PubChem BioAssay (EPA / NIEHS).

The structures appear in SMILES notation. Results filed as inconclusive are left out. Active and inactive are the calls of the source. How the source made its calls: active means hit-call score of the fitted dose curve at least 0.9, where 1 is the maximum; inconclusive means response in the unintended direction; inactive means score below 0.9.

This assay can be described thus: ATG_GAL4_TRANS: Attagene TRANS-FACTORIAL HepG2 Assay for GAL4 (Internal Marker) (AID 2282976). The following applies: HepG2 Attagene TRANS GAL4 internal marker reporter. As for the experimental part:
ATG_TRANS is a cell-based, multiplexed-readout assay that uses HepG2, a human liver cell line, with measurements taken at 24 hours after chemical dosing in a 24-well plate.ATG_GAL4_TRANS is one of 30 assay component(s) measured or calculated from the ATG_TRANS assay. It is designed to make measurements of mRNA induction, a form of inducible reporter, as detected with fluorescence intensity signals by Reverse transcription polymerase chain reaction (RT-PCR) and Capillary electrophoresis technology.Data from the assay component ATG_GAL4_TRANS was analyzed into 1 assay endpoint. This assay endpoint, ATG_GAL4_TRANS, was analyzed in the positive analysis fitting direction relative to DMSO as the negative control and baseline of activity. Using a type of inducible reporter, measures of mRNA for gain-of-signal activity can be used to understand the background control at the transcription factor-level as they relate to the gene . Furthermore, this assay endpoint can be referred to as a secondary readout, because this assay has produced multiple assay endpoints where this one serves a background control function. To generalize the intended target to other relatable targets, this assay endpoint is annotated to the background measurement intended target family, where the subfamily is baseline control.
Human liver HepG2 cells are transiently transfected with multiple reporter transcription units (MRTUs) in 6-well plates using FuGene 6 reagent (Roche; 3 ml FuGene/1 mg DNA). The MRTU constructs are regulated by a cis-regulating element (promoter). […] A major difference between the CIS and TRANS system is that in CIS activities of endogenous TFs are measured, whereas the TRANS assay evaluates changes in activities of exogenous, chimeric NR-Gal4 proteins. […] At the end of 24 hour incubation, total RNA was isolated using TriZol reagent (Invitrogen). The isolated RNA is then reverse-transcribed using oligo(dT) primer and Mo-MLV reverse transcriptase (Invitrogen) with DNAse I (Ambion) treatment for 30 min. The one-tenth of the produced cDNA was amplified by PCR using Taq DNA polymerase (Invitrogen) and two reporter sequence-specific primers. The PCR products were fluorescently labeled by primer extension with 6-arboxyfluorescein (6-FAM) 5'-labeled reporter sequence-specific primer (2 min at 95 C, 20 s at 68 C and 10 min at 72 C) and these products were digested with 5U of HpaI (New England Biolabs) for 2h at 37 C. The fragments were purified using Qiaquick PCR columns (Qiagen), analyzed on an ABI 3130xL genetic analyzer (Applied Biosystems) with peak positions identified by using a set of X-rhodamine (ROX)-labeled MapMarker1000 molecular weight standards (BioVentures). The raw capillary electrophoresis data was processed using Attagraph software (Attagene).
Take `Cc1ccc(C)c(OCCCC(C)(C)C(=O)O)c1`: the outcome was inactive. Take `CC(C)=CCCC(C)=CC#N`: the call was inactive. The value for `Cc1cc(=O)[nH]c(=O)[nH]1` was “inactive”; that for `CC(=O)OC/C=C(/C)CCC=C(C)C` was “inactive”; that for `O=C(O)/C=C/c1ccccc1` was “inactive”. On to `O=C(O)CCC(=O)O`, for which the outcome was inactive.

In the case of `CCC(C)c1ccccc1` (stereo not given), the call was inactive. The value for `C=C1C[C@H]2[C@@H]3C=C(C)C4=CC(=O)CC[C@]4(C)[C@H]3CC[C@]2(C)[C@@]1(OC(C)=O)C(C)=O` was “inactive”; that for `CCc1cccc(C)c1N` was “inactive”; that for `Clc1cc(Cl)c(Cl)c(Cl)c1Cl` was “inactive”. In the case of `c1ccc2cnccc2c1`, the compound was called inactive.

Take `CC1(C)C(=O)N(CO)C(=O)N1CO`: the compound was called inactive. Regarding `CC12CCC(CC1)C(C)(C)O2`, the result was inactive. Turning to `C=CCCCCCCCCOC(C)=O`, the compound was classed as inactive.

For the compound `c1ccc2c(c1)[nH]c1ccccc12`, the compound was classed as inactive. As to `CC/C=C\CCOC(=O)c1ccccc1O`, the compound was called inactive. The value for `CC(CC(C)C)=NO` was “inactive”; that for `CC(=O)OC1CCCCC1C(C)(C)C` (stereo not given) was “inactive”. With `CC(C)c1cccc(C(C)C)c1N`, the call was inactive. In the case of `CC(=O)C(C)C`, the outcome was inactive.

Regarding `CC(C)(C)NC(=O)[C@H]1CC[C@H]2[C@@H]3CC[C@H]4NC(=O)C=C[C@]4(C)[C@H]3CC[C@]12C`, the result was inactive. For `CCCCCC(=O)OCC`, the outcome was inactive. With `CCCCCCOC(=O)CCCCC(=O)OCCCCCC`, the call was inactive.

In the case of `Oc1ccccc1Cc1ccccc1O`, the result was inactive. As for `CCOC(=O)[C@H](O)[C@@H](O)C(=O)OCC`, the outcome was inactive. As to `COc1nccnc1CC(C)C`, the result was inactive. For the compound `O=C(C=Cc1ccccc1)OCCc1ccccc1`, the result was inactive.

For `CO[Si](CCCS)(OC)OC`, the result was inactive. `CCCCNC(=S)NCCCC`: the result was inactive. As to `CCCCOCCOC(=O)COc1ccc(Cl)cc1Cl`, the outcome was inactive. Turning to `O=C(O)c1ccc2c(c1)C(=O)OC2=O`, the outcome was inactive.

In the case of `CC(CCC(=O)O)(c1ccc(O)cc1)c1ccc(O)cc1`, the outcome was inactive. Take `CCCC/C=C/C=C\C=O`: the call was inactive. Turning to `CCCCCCCCCC(C)=O`, the compound was classed as inactive.

Turning to `CC(CC=O)CC(C)(C)C` (stereo not given), the compound was classed as inactive. As to `COc1cc(C)ccc1O`, the call was inactive. For `O=C(Oc1ccccc1)c1ccccc1C(=O)Oc1ccccc1`, the outcome was inactive.

As for `CC(=O)OCC=C(C)C`, the outcome was inactive. Turning to `CCc1occc(=O)c1O`, the outcome was inactive. With `CCOc1ccc(NC(N)=O)cc1` the entry was “inactive”.
